Laboratory results reported in PubChem BioAssay AID1159580 (chemical genetic matrix, 2015).
The campaign covered roughly 5,500 compounds. About 2,000 (36%) were called active. Another 18% or so got no clear call; they are omitted. Rule as the data show it: active = normalized growth mostly below about 0.91 (no sharp cut-off); inconclusive = no clear call, values can overlap the other calls; inactive = mostly above about 0.92. This is one part of the list.

Experiment: chemical genetic growth profiling, strain panel (AID 1159580);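 also: tested at 20 µM; growth read once vehicle control cultures reached saturation at 30 °C; 1 = growth at the plate median or of vehicle wells; lower values mean less growth of the strain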
Settings: growth OD

Measured: normalized growth

CCNS(=O)(=O)c1cc(Cl)sc1Cl
inactive: S. cerevisiae deletion strains, locus YAL013W, strain DEP1, stronger effect = lower value 0.992 | S. cerevisiae deletion strains, locus YBR229C, strain ROT2, stronger effect = lower value 1.02 | S. cerevisiae deletion strains, locus YDL101C, strain DUN1, stronger effect = lower value 0.99 | S. cerevisiae deletion strains, locus YDL134C, strain PPH21, stronger effect = lower value 1.01 | S. cerevisiae deletion strains, locus YDR150W, strain NUM1, stronger effect = lower value 0.947 | S. cerevisiae deletion strains, locus YEL061C, strain CIN8, stronger effect = lower value 0.995 | S. cerevisiae deletion strains, locus YGR078C, strain PAC10, stronger effect = lower value 1 | S. cerevisiae deletion strains, locus YGR229C, strain SMI1, stronger effect = lower value 0.994 | S. cerevisiae deletion strains, locus YHR030C, strain SLT2, stronger effect = lower value 1.05 | S. cerevisiae deletion strains, locus YHR087W, strain rtc3, stronger effect = lower value 1 | S. cerevisiae deletion strains, locus YJR043C, strain POL32, stronger effect = lower value 1.01 | S. cerevisiae deletion strains, locus YJR075W, strain HOC1, stronger effect = lower value 1.01 | S. cerevisiae deletion strains, locus YKL190W, strain CNB1, stronger effect = lower value 1 | S. cerevisiae deletion strains, locus YLR039C, strain RIC1, stronger effect = lower value 0.989 | S. cerevisiae deletion strains, locus YLR058C, strain SHM2 (second series), stronger effect = lower value 1.04 | S. cerevisiae deletion strains, locus YLR085C, strain ARP6, stronger effect = lower value 0.983 | S. cerevisiae deletion strains, locus YLR262C, strain YPT6, stronger effect = lower value 0.985 | S. cerevisiae deletion strains, locus YML094W, strain GIM5, stronger effect = lower value 1.01 | S. cerevisiae deletion strains, locus YMR219W, strain ESC1, stronger effect = lower value 0.994 | S. cerevisiae deletion strains, locus YMR263W, strain SAP30, stronger effect = lower value 1.01 | S. cerevisiae deletion strains, locus YMR307W, strain GAS1, stronger effect = lower value 0.976 | S. cerevisiae deletion strains, locus YNL153C, strain GIM3, stronger effect = lower value 1.01 | S. cerevisiae deletion strains, locus YNL298W, strain CLA4 (second series), stronger effect = lower value 1.05 | S. cerevisiae deletion strains, locus YNL322C, strain KRE1, stronger effect = lower value 0.992 | S. cerevisiae deletion strains, locus YNR030W, strain Alg12, stronger effect = lower value 1.01 | S. cerevisiae deletion strains, locus YOL006C, strain TOP1, stronger effect = lower value 1.02 | S. cerevisiae deletion strains, locus YPL055C, strain LGE1, stronger effect = lower value 1.12 | S. cerevisiae deletion strains, locus YPL241C, strain CIN2, stronger effect = lower value 1.01 | S. cerevisiae deletion strains, locus YPR135W, strain CTF4, stronger effect = lower value 1.13 | S. cerevisiae strains, strain wild type, stronger effect = lower value 0.998
